{"source": "PubChem BioAssay AID588511", "about": "(Johns Hopkins Ion Channel Center, 2011)", "note": "Screen size: about 310,000 compounds; about 3,600 (1.2%) were called active.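 How the source made its calls: active means ratio plate-corrected score three or more library SD toward inhibition, starting fluorescence score within five deviations; inactive means the rest.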 What follows is part of a selection rich in actives, with near analogues and random picks from the rest."}
{"biological_target": "Anoctamin-1 (Mus musculus) (UniProt Q8BHY3)", "sequence (Q8BHY3 whole entry, looked up)": "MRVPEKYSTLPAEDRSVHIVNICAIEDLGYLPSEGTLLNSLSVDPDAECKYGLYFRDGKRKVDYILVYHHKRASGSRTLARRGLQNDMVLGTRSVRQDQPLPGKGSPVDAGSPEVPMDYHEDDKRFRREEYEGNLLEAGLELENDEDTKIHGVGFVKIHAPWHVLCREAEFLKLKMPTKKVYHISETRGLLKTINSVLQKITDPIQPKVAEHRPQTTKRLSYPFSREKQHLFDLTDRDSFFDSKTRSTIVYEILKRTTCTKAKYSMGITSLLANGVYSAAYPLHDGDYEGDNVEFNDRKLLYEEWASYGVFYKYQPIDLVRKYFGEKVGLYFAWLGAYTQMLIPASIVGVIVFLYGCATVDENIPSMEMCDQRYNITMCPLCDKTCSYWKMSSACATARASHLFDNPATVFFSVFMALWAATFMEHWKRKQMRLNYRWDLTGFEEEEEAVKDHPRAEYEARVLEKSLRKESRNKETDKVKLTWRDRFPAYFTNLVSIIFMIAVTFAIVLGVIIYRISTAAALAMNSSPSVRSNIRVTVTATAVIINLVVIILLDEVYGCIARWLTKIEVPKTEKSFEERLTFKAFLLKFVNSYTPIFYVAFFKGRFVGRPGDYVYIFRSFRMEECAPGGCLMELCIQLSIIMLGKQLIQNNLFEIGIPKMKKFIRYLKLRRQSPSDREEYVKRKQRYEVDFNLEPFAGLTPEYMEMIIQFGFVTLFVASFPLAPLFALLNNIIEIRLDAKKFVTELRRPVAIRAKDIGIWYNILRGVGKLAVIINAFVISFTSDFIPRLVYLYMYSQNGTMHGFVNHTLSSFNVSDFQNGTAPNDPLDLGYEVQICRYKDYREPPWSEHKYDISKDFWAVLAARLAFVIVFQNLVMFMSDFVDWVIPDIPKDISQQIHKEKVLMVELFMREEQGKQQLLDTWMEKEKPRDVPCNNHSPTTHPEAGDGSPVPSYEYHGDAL", "experiment": "TMEM16A chloride channel inhibitors, primary screen, cell-based, HTS (AID 588511);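 on normalized B-score (activity score, 25-100; higher = stronger inhibition): score derived from kinetic fluorescence span divided by baseline fluorescence per well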", "conditions": "HEK293 TMEM16A/YFP iodide influx fluorescence, ionomycin; at 10 µM"}
{"smiles": "CS(=O)(=O)N(CC(=O)N1CCN(c2cccc(Cl)c2)CC1)c1ccccc1", "normalized B-score (activity score, 25-100; higher = stronger inhibition)": "inactive"}
{"smiles": "O=C(NCCCn1ccnc1)C1CCCN(S(=O)(=O)c2cc(Cl)ccc2Cl)C1", "note": "(configuration not stated)", "normalized B-score (activity score, 25-100; higher = stronger inhibition)": "inactive"}
{"smiles": "CCn1nccc1C(=O)Nc1ccc(Cl)c(Cl)c1", "normalized B-score (activity score, 25-100; higher = stronger inhibition)": "inactive"}
{"smiles": "S=C(NCCc1ccccc1)Nc1ccccc1", "normalized B-score (activity score, 25-100; higher = stronger inhibition)": "inactive"}
{"smiles": "Cc1csc(=NC(=O)c2ccccc2)n1CCO", "normalized B-score (activity score, 25-100; higher = stronger inhibition)": "inactive"}
{"smiles": "CN(C)c1ccc(-c2nnc(-c3cccnc3)o2)cc1", "normalized B-score (activity score, 25-100; higher = stronger inhibition)": "inactive"}
{"smiles": "CC(OC(=O)c1ccc(-n2cnnn2)cc1)C(=O)NCc1ccccc1", "note": "(configuration not stated)", "normalized B-score (activity score, 25-100; higher = stronger inhibition)": "inactive"}
{"smiles": "CSCCC(NS(=O)(=O)c1ccc(C)cc1)C(=O)N1CCCC1", "note": "(configuration not stated)", "normalized B-score (activity score, 25-100; higher = stronger inhibition)": "inactive"}
{"smiles": "CCN(CC)CCCNC(=O)CCn1nc(-c2ccc(Cl)cc2)ccc1=O", "normalized B-score (activity score, 25-100; higher = stronger inhibition)": "inactive"}
{"smiles": "CC1=C/C(=N\\OS(=O)(=O)c2ccccc2)C=CC1=O", "normalized B-score (activity score, 25-100; higher = stronger inhibition)": "25 (active)"}
{"smiles": "COc1cccc(-c2nc(CS(=O)(=O)CC(=O)NCCc3ccc(OC)c(OC)c3)c(C)o2)c1", "normalized B-score (activity score, 25-100; higher = stronger inhibition)": "inactive"}
{"smiles": "S=C(NCc1cccs1)Nc1ccc(Cl)cc1", "normalized B-score (activity score, 25-100; higher = stronger inhibition)": "25 (active)"}
{"smiles": "Cc1ccc2cc(C)c(N3CCN(c4ccc(F)cc4)CC3)nc2c1", "normalized B-score (activity score, 25-100; higher = stronger inhibition)": "inactive"}
{"smiles": "CCN(CC)CC(=O)c1c[nH]c2ccc(OC)cc12", "normalized B-score (activity score, 25-100; higher = stronger inhibition)": "inactive"}
{"smiles": "Cc1ccc(NC(=O)c2nc[nH]c2C(=O)N[C@@H](CCCCNC(=O)OC(C)(C)C)C(=O)OC(C)(C)C)cc1", "normalized B-score (activity score, 25-100; higher = stronger inhibition)": "inactive"}
{"smiles": "CC1(C)C=C2[C@H]3CC[C@@H]4[C@@]5(C)CCC(=O)C(C)(C)[C@@H]5CC[C@@]4(C)[C@]3(C)CC[C@@]2(C(=O)O)CC1", "normalized B-score (activity score, 25-100; higher = stronger inhibition)": "100 (active)"}
{"smiles": "O=S(=O)(c1ccc(Br)cc1)c1nc(-c2ccccc2)oc1NCc1cccnc1", "normalized B-score (activity score, 25-100; higher = stronger inhibition)": "inactive"}
{"smiles": "Cc1ccsc1C(=O)N[C@@H](C)c1nnc2ccccn12", "normalized B-score (activity score, 25-100; higher = stronger inhibition)": "inactive"}
{"smiles": "CC(=O)c1cccc(NC(=O)N2CCCC2C(=O)NCCc2ccccc2)c1", "note": "(configuration not stated)", "normalized B-score (activity score, 25-100; higher = stronger inhibition)": "inactive"}
{"smiles": "CC(=O)c1cccc(OCc2cc(C(=O)NC(C)Cc3cccnc3)no2)c1", "note": "(configuration not stated)", "normalized B-score (activity score, 25-100; higher = stronger inhibition)": "inactive"}
{"smiles": "COc1ccc(CC(=O)Nc2nc(-c3ccc(F)c(F)c3)cs2)cc1OC", "normalized B-score (activity score, 25-100; higher = stronger inhibition)": "25 (active)"}
{"smiles": "O=C(NCc1ccncc1)NC12CC3CC(CC(C3)C1)C2", "normalized B-score (activity score, 25-100; higher = stronger inhibition)": "inactive"}
{"smiles": "CN(Cc1ccccc1)C(=O)COc1ccccc1", "normalized B-score (activity score, 25-100; higher = stronger inhibition)": "inactive"}
{"smiles": "Fc1ccccc1COc1cccc2cccnc12", "normalized B-score (activity score, 25-100; higher = stronger inhibition)": "inactive"}
{"smiles": "Cc1cc(C(F)F)n2nc(C(=O)Nc3ccc(S(=O)(=O)NC45CC6CC(CC(C6)C4)C5)cc3)nc2n1", "normalized B-score (activity score, 25-100; higher = stronger inhibition)": "inactive"}
{"smiles": "O=C(Nc1cccc(S(=O)(=O)Nc2ccc(Cl)cc2)c1)c1ccc2c(c1)OCCO2", "normalized B-score (activity score, 25-100; higher = stronger inhibition)": "25 (active)"}
{"smiles": "Cc1ccc(C)c(N2CCN(C(=O)CCCCCn3c(=S)[nH]c4ccc(N5CCOCC5)cc4c3=O)CC2)c1", "normalized B-score (activity score, 25-100; higher = stronger inhibition)": "inactive"}
